According to PubChem BioAssay AID463173 (ICCB-Longwood Screening Facility, Harvard Medical School, 2010):
The campaign covered roughly 52,000 compounds. About 4,300 (8.3%) were called active. Shown is part of a subset that was picked to be rich in actives. A number with no mark means an inactive call. Rule as the data show it: active = survival mostly below about 52% (no sharp cut-off); inactive = mostly above about 56%.

test system: DeltatarO mutant; experiment: growth inhibition of S. aureus wild type versus tarO mutant, primary screen, teichoic acid synthesis inhibitors, RN4220, OD600 (AID 463173); settings: OD600, 18 h, hits give low values, screened at 18.75 µg/mL (by protocol)

Compound	survival
CCN(CC)C(=O)c1ccccc1NC(=O)c1ccccc1	92%
CC(Sc1nc(-c2ccccc2)cc(C(F)(F)F)n1)C(=O)NN1CCCCC1 (centres undefined)	72%
Cc1nn(-c2ccccc2)c2sc(C(=O)N(CC(=O)NC3CCCC3)C3CC3)cc12	78%
Cc1c(NC(=O)Nc2ccccc2C(F)(F)F)c(=O)n(-c2ccccc2)n1C	92%
Cc1cc(C)cc(NC(=O)NCCc2c(C)nn(C)c2C)c1	64%
COc1ccc(-c2noc(-c3ccc(N4CCN(c5ccccc5)CC4)c([N+](=O)[O-])c3)n2)cc1	49%
COC(=O)c1sc(-c2ccccc2)cc1NC(=O)c1cccc(F)c1	94%
COC(=O)CSc1ncc2c(n1)-c1ccccc1N(Cc1ccc(Cl)cc1)S2(=O)=O	69%
CCC(=O)N1c2ccccc2CC1C(=O)NCCc1ccc(C)cc1 (centres undefined)	75%
CCOC(=O)C1CCN(S(=O)(=O)c2cc3c4c(c2)C(C)C(=O)N4CCC3)CC1 (centres undefined)	98%
O=C(NCc1ccccc1)c1cc2ccc3cccnc3c2[nH]1	80%
COc1ccc(Cn2nnc3c(=O)[nH]c(C4CCCN(C(=O)c5ccccc5Cl)C4)nc32)cc1OC (centres undefined)	80%
CCS(=O)(=O)Nc1ccc2[nH]c(=O)[nH]c2c1	88%
COc1ccc(CNC(=O)Cc2c(C(=O)O)c(C)cn2C)cc1	94%
CCc1ccc(NC(=O)c2cnn(-c3ccccc3)c2-n2cccc2)cc1	31% (active)
CCOc1ccc(NC(=O)Cn2cc(C(=O)c3ccc(C)c(C)c3)c(=O)c3cc(OC)c(OC)cc32)cc1	95%
Fc1ccc(CNc2nc3c(-c4ccc(F)cc4)nnn3c3ccccc23)cc1	105%
CC1CCC(Nc2ncnc3onc(-c4ccc(Cl)cc4)c23)CC1 (centres undefined)	47% (active)
CCc1cccc(C)c1NC(=O)Cn1cc2c(n1)CCCCC2	90%
O=C(O)Cn1nc(N2CCN(c3ccc(F)cc3)CC2)ccc1=O	84%
CCOc1ccc(NC(=O)c2cnn3c2NC(C)=C(C(=O)Nc2ccc(Cl)cc2)C3c2ccc(OC)c(OC)c2)cc1 (centres undefined)	59%
O=C(Nc1ccc(C(=O)OCc2cc(=O)n3c4c(sc3n2)CCCC4)cc1)c1ccccc1	25% (active)
CCOCCCNC(=O)CN1C(=O)COc2ccc(S(=O)(=O)N3CCCCCC3)cc21	81%
O=C(c1ccc2c(c1)N(Cc1c(F)cccc1Cl)C(=O)c1ccccc1S2)N1CCCC1	74%

Compound	survival
CCOc1cc(C(=O)Nc2ccc(-c3nc4cc(C)ccc4o3)cc2)cc(OCC)c1OCC	27% (active)
Cc1cccc(C)c1NC(=O)CSc1ncc2c(n1)-c1ccc(Cl)cc1N(Cc1ccccc1)S2(=O)=O	0% (active)
Cc1cc(C)cc(NC(=O)C2CCN(S(=O)(=O)c3cn(C)cn3)CC2)c1	98%
Cc1ccc(Nc2nc(C)cs2)cc1	82%
Cc1cc2oc(C(=O)Nc3cccc(-c4nc5ccccc5o4)c3)c(C)c2cc1Cl	80%
CCOc1ccccc1OCCCn1c(-c2ccc(Cl)cc2)nc2ccccc2c1=O	42%
O=C(Nc1sc2c(c1C(=O)Nc1ccccc1Cl)CCCC2)c1ccccc1F	48% (active)
COc1ccc(CNC(=O)c2ccc(-c3nc(CSc4ccccc4)c(C)o3)cc2)cc1OC	78%
Cc1ccc(C)c(N2CCN(C3(c4ccccc4)C(=O)c4ccccc4C3=O)CC2)c1	98%
CN(C)CCCN(C(=O)c1cccs1)c1nc2ccc(F)cc2s1	92%
CNc1ccc(-c2nc(-c3ccccn3)no2)cc1[N+](=O)[O-]	52%
CCOC(=O)c1ccc(N2C(=O)c3n[nH]c(-c4ccco4)c3C2c2cccc(O)c2)cc1 (centres undefined)	-8% (active)
Cc1ccc(-n2ncc3c(NC(C)c4ccccc4)ncnc32)cc1 (centres undefined)	94%
CCOC(=O)c1ccccc1NC(=O)c1cc2ccc3cccnc3c2[nH]1	117%
COc1ccc(CC(=O)N2N=C(c3ccncc3)CC2(O)C(F)(F)F)cc1 (centres undefined)	104%
Cc1ccc(NS(=O)(=O)c2c(C(=O)N3CCC(C)CC3)c(C)n(C)c2C)cc1Cl	126%
CC1CCC2C(C1)Nc1c(C(=O)O)cccc1C2(C)C (centres undefined)	40% (active)
CN(C)c1ccc(CN(Cc2ccco2)C(=O)COc2ccc(F)cc2)cc1	91%
COc1ccc(-c2[nH]c3ccccc3c2SCCNC(=O)c2ccc(S(=O)(=O)N(C)C)cc2)cc1	67%
C=C(C)CSc1nc2sc3c(c2c(=O)n1Cc1ccccc1)CC(C)(CC)OC3 (centres undefined)	42% (active)
O=C(CN1CCN(c2ccccn2)CC1)N(c1ccccc1)c1ccc2ccccc2c1	59%
CN(CC(=O)O)Cc1nc2ccccc2[nH]1	103%
Cc1ccc(CN2CCC(CNC(=O)Nc3cccc(C)c3C)C2)cc1 (centres undefined)	112%
O=C1CCCc2cc(S(=O)(=O)NCC3CCC(C(=O)NCc4ccccc4Cl)CC3)ccc2N1 (centres undefined)	71%

Compound	survival
O=C(NC1CCCCCC1)c1ccc2c(c1)sc1nc(-c3ccc(F)cc3)cn12	85%
O=C(NCc1ccco1)C(c1ccccc1)N(C(=O)Cn1nnc2ccccc21)C1CCCC1 (centres undefined)	105%
N#Cc1ccccc1NC(=O)c1cccs1	93%
CC1=C(C(=O)Nc2ccc(C)cc2C)C(c2sccc2C)n2ncnc2N1 (centres undefined)	68%
CCn1ccc2cc(S(=O)(=O)N3CCC(C(=O)NCc4ccc(F)cc4)CC3)ccc21	85%
COc1ccccc1N1CCN(C(=O)C(CCSC)NS(=O)(=O)c2ccc3c(c2)oc(=O)n3C)CC1 (centres undefined)	87%
COc1ccccc1OC(C)C(=O)N1CCC(c2nc3ccccc3s2)CC1 (centres undefined)	2% (active)
Cc1ccccc1-c1nnc(SCC(=O)N(C)C2CCCCC2)o1	67%
CCN1CCN(c2cc(C)c3cc(NC(=O)c4cc(OC)cc(OC)c4)ccc3n2)CC1	47% (active)
O=C(CSc1nc(Nc2ccc(F)c(F)c2)c2ccccc2n1)c1ccc(Cl)cc1	101%
Cc1cc(N2CCOCC2)cc(C)[n+]1[O-]	90%
CCCCOC(=O)c1ccc(NC(=O)Cn2nnc3sc4c(c3c2=O)CCCC4)cc1	67%
CCn1ccc2cc(S(=O)(=O)N3CCC(C(=O)NCc4ccc(OC(C)C)cc4)CC3)ccc21	95%
CCN(CC)CCCNC(=O)CN1C(=O)COc2ccc(S(=O)(=O)N3CCC(C)CC3)cc21	101%
O=C(Cn1c(=O)n(-c2ccc(Cl)cc2)c(=O)c2sc3ccccc3c21)NC1CCCC1	90%
Cc1ccc(Cl)cc1-n1c(SCC(=O)NCc2ccccc2)nc2n[nH]c(C)c2c1=N	81%
CCOc1ccc(-n2c(SCC(=O)NCc3ccco3)nc3c([nH]c4ccccc43)c2=O)cc1	37% (active)
Cc1ccccc1NC(=O)CSc1nc2nccnc2c(=O)n1CCc1c[nH]c2ccccc12	40% (active)
Cc1ccc(NC(=O)C(Cc2ccccc2)n2cccc2)cc1 (centres undefined)	76%
COc1cccc(C2C(C(N)=O)=C(C)Nc3ncnn32)c1 (centres undefined)	71%
O=C(Nc1ccccc1C(=O)OCc1cc(=O)n2ccsc2n1)c1ccccc1Cl	60%
CCS(=O)(=O)N1CCCC(c2nc3c(nnn3Cc3ccc(C)cc3)c(=O)[nH]2)C1 (centres undefined)	88%
CCN(C(=O)CSc1nc2ccccc2n1Cc1ccc(F)cc1Cl)c1ccccc1	77%
COCCN1Cc2cc3cc4c(cc3nc2SC1=Nc1cccc(OC)c1)OCO4	87%

Compound	survival
Cc1cc(C)cc(OC(=O)c2cc(-c3ccc4c(c3)OCCO4)on2)c1	-2% (active)
Cc1cccc(-c2nc(CCNC(=O)Cc3ccccc3)cs2)c1	17% (active)
CCC(C(=O)Nc1cc(OC)ccc1OC)n1nc(-c2ccccc2)c2c(c1=O)CCCC2 (centres undefined)	35% (active)
CCCN(CCC)C(=O)CSc1nnc2cc(C)c3ccccc3n12	76%
COc1ccc(COC(=O)C2=C(C)NC3(O)c4ccccc4C(=O)C23O)cc1 (centres undefined)	90%
CCOCCCNc1nc2cc(OC)c(OC)cc2c2nc(-c3ccccc3)nn12	44% (active)
O=C(Nc1cc2c(cc1C(=O)c1cccc(Br)c1)OCCO2)c1ccccc1F	28% (active)
CCCOc1ccc(CNC(=O)c2cc3ccccn3n2)cc1	116%
COc1ccc(N2CCN(CC(O)COc3ccc(C)cc3C)CC2)cc1 (centres undefined)	98%
COc1ccccc1N1CCN(C(=O)c2oc3ccccc3c2NC(=O)C(C)Oc2ccccc2)CC1 (centres undefined)	69%
COc1ccc(N2CCN(C(=O)c3ccc4c(c3)N(Cc3cc(C)ccc3C)C(=O)c3ccccc3S4=O)CC2)cc1 (centres undefined)	85%
Cc1cc2oc(=O)cc(C)c2c2occ(-c3ccc(Cl)cc3)c12	72%
Cc1cc(=O)[nH]c(SCC(=O)OCc2ccccc2)c1C#N	102%
CCCCn1c(=O)c2oc3ccccc3c2n(CC(=O)Nc2cccc(Cl)c2C)c1=O	52%
Cc1c(Cl)cccc1NC(=O)CN1C(=O)COc2ccc(S(=O)(=O)N3CCOCC3)cc21	88%
CCCCCn1c(=O)[nH]c2cc(C(=O)N3CCN(c4ccc(OC)cc4)CC3)ccc2c1=O	135%
COc1ccc2nc(N(Cc3cccnc3)C(=O)COc3ccccc3)sc2c1	90%
CCC(c1nnnn1CCOC)N1CCN(c2cccc(C(F)(F)F)c2)CC1 (centres undefined)	107%
CN(C)c1ccc(-c2nc(-c3ccncc3)no2)cc1[N+](=O)[O-]	81%
COc1cccc(-n2cc(C(=O)Nc3cc(C)c(Cl)cc3OC)c3ccccc3c2=O)c1	56%
CC1=C(c2ccc(Cl)cc2)S(=O)(=O)N=C1N1CCN(c2cccc(C(F)(F)F)c2)CC1	71%
COc1ccc2c(c1)CCc1c(C(=O)Nc3c(C)nn(Cc4c(Cl)cccc4Cl)c3C)noc1-2	114%
